# Laboratory results: the supplement of paper PMC13380429
# Where a name gives a salt, the structure may show the parent alone.
# Tested on: Vero E6 infected with SARS-CoV-2
# Experiment: morphology score (similarity to uninfected cells); higher = more like uninfected cells
# Conditions: 24 h
row,SMILES,morphology score
1,CC(C)NCC(O)c1ccc(N)c(C#N)c1 (stereo not given) [cimaterol] (10 µM),-0.059
2,Cc1cc(=O)n(-c2ccccc2)[nH]1 [N-demethylantipyrine] (10 µM),0.121
3,COc1cccc2cc(-c3nc([C@H]4CC[C@H](C(=O)O)CC4)n4ncnc(N)c34)[nH]c12 (0.833333 µM),0.174
4,CN(C)CCNc1nc2cc(O)ccc2c2c1C(=O)c1ccccc1-2 (10 µM),-0.234
5,COc1cccc2c1C(=O)c1c(O)c3c(c(O)c1C2=O)C[C@@](O)(C(=O)CO)C[C@@H]3O[C@H]1C[C@H](N)[C@@H](O)[C@H](C)O1 [Epirubicin Hydrochloride] (10 µM),-0.016
6,CO[C@@]12[C@H](COC(N)=O)C3=C(C(=O)C(C)=C(N)C3=O)N1C[C@@H]1N[C@@H]12 [mitomycin-C] (10 µM),0.101
7,Cn1c(=O)c2c(ncn2CCO)n(C)c1=O [etofylline] (10 µM),0.0956
8,O=C1NC(=O)/C(=C/c2ccc3nccc(-c4ccncc4)c3c2)S1 (0.833333 µM),0.151
9,CC(C)c1cc(-c2ccc(F)c3ccccc23)nc(N)n1 (10 µM),0.153
10,C[C@@H](c1nc(-c2ccc(C#N)cc2)cs1)[C@](O)(Cn1cncn1)c1cc(F)ccc1F [isavuconazole] (10 µM),-0.116
11,CCCCc1ccc(NS(=O)(=O)c2ccc(F)cc2)cc1 (10 µM),0.122
12,CCCCCCCCCCCCCC(=O)[O-].CCCCCCCCCCCCCC(=O)[O-].N[C@@H]1CCCC[C@H]1N.[Pt+2] [miriplatin] (10 µM),0.0834
13,c1ccc2nc(C3=NCCN3)ccc2c1 (10 µM),0.125
14,CCOc1nc2cccc(C(=O)OC(C)OC(=O)OC3CCCCC3)c2n1Cc1ccc(-c2ccccc2-c2nn[nH]n2)cc1 (stereo not given) [candesartan-cilexetil] (10 µM),0.13
15,CCC(C)(Oc1ccc(C2(c3ccc(OC(C)(CC)C(=O)O)cc3)CCCCC2)cc1)C(=O)O (stereo not given) [clinofibrate] (10 µM),0.0154
16,CCC(=O)O[C@H]1[C@H](O[C@@H]2[C@@H](C)[C@H](O[C@H]3C[C@@](C)(OC)[C@@H](O)[C@H](C)O3)[C@@H](C)C(=O)O[C@H](CC)[C@@](C)(O)[C@H](O)[C@@H](C)C(=O)[C@H](C)C[C@@]2(C)O)O[C@H](C)C[C@@H]1N(C)C [erythromycin-estolate] (10 µM),0.0736
17,CCOC(=O)CNC(=O)[C@@H]1CCCN1C(=O)Cc1ccccc1 (10 µM),-0.0562
18,C=C[C@]1(C)C[C@@H](OC(=O)CS[C@@H]2C[C@H]3CC[C@@H](C2)N3C)[C@]2(C)[C@H](C)CC[C@]3(CCC(=O)[C@H]32)[C@@H](C)[C@@H]1O [retapamulin] (10 µM),0.0286
19,CC(C)(Oc1ccc(C(=O)c2ccc(Cl)cc2)cc1)C(=O)O [fenofibric-acid] (10 µM),0.137
20,CN(C)C(=S)SC(=S)N(C)C [tetramethylthiuram-monosulfide] (10 µM),-0.225

row,SMILES,morphology score
1,COc1ccc(C2C(=O)c3ccccc3C2=O)cc1 [anisindione] (10 µM),-0.177
2,C[C@@]1(C(=O)O)NCCc2cc(O)c(O)cc21 [salsolinol-1-carboxylic-acid] (10 µM),-0.0436
3,Cc1ccc(F)c(NC(=O)Nc2ccc(-c3cccc4[nH]nc(N)c34)cc2)c1 [linifanib] (10 µM),-0.188
4,CO[C@H]1C[C@H](O[C@H]2CC[C@@]3(C)[C@H](CC[C@@H]4[C@@H]3CC[C@]3(C)[C@@H](C5=CC(=O)OC5)[C@@H](OC(C)=O)C[C@]43O)C2)O[C@@H](C)[C@@H]1O [oleandrin] (0.833333 µM),-0.173
5,N#C/C(=C1/SC[C@@H](c2ccc(Cl)cc2Cl)S1)n1ccnc1 [luliconazole] (10 µM),0.0257
6,O=C(/C=C/c1c(C(=O)O)[nH]c2cc(Cl)cc(Cl)c12)Nc1ccccc1 [gavestinel] (10 µM),0.121
7,NC(=O)N/N=C/c1ccc([N+](=O)[O-])o1 [nitrofurazone] (10 µM),0.187
8,CCN(CC)C(=O)N[C@H]1C[C@@H]2c3cccc4[nH]cc(c34)C[C@H]2N(C)C1 [terguride] (10 µM),-0.00522
9,Cc1cccc(C)c1NC(=O)CN1CCN(CCCC(c2ccc(F)cc2)c2ccc(F)cc2)CC1 [lidoflazine] (10 µM),0.34
10,OC1=c2ccccc2=C(NC2CCCCC2)/C1=C\c1ccccc1 (0.833333 µM),0.213
11,C[C@H]1[C@@H](O)O[C@@H]2O[C@@]3(C)CC[C@H]4[C@H](C)CC[C@@H]1[C@@]24OO3 (10 µM),0.225
12,CC(C)c1onc(-c2c(Cl)cccc2Cl)c1COc1ccc(/C=C/c2cccc(C(=O)O)c2)c(Cl)c1 (10 µM),0.151
13,Fc1ccc(C(OCCN2CCN(C/C=C/c3ccccc3)CC2)c2ccc(F)cc2)cc1 (10 µM),0.456
14,C[C@@H]1CN(CCCn2c3ccccc3c3ccccc32)C[C@H](C)N1 [rimcazole] (10 µM),0.623
15,C[C@H]1C[C@H]2[C@@H]3CCC4=CC(=O)C=C[C@]4(C)[C@@]3(F)[C@@H](O)C[C@]2(C)[C@@]1(O)C(=O)CO [betamethasone] (10 µM),-0.0234
16,CC(C)(C=O)Cc1cc(C(C)(C)C)c(O)c(C(C)(C)C)c1 (10 µM),0.0771
17,CC(=O)O[C@]1(C(C)=O)CC[C@H]2[C@@H]3C=C(C)C4=CC(=O)CC[C@@H]4[C@H]3CC[C@@]21C [nomegestrol-acetate] (10 µM),0.147
18,CC(C)(C)C(=O)C(Oc1ccc(Cl)cc1)n1ccnc1 (stereo not given) [climbazole] (10 µM),0.217
19,Cc1cc(O)ccc1Cl [chlorocresol] (10 µM),0.0498
20,CCOc1cc2ncc(C#N)c(Nc3ccc(F)c(Cl)c3)c2cc1NC(=O)/C=C/CN(C)C [pelitinib] (10 µM),-0.188
